Reference: PubChem BioAssay AID1903 (Southern Research Specialized Biocontainment Screening …, 2009)
Out of some 310,000 compounds screened, about 1,200 (0.39%) were called active. No rule for the calls is given here. Not all results are given here. Potency and affinity values are given separately.

The molecules below were run against Large T antigen (Simian virus 40) (UniProt P03070) (assay: SV40 large T antigen inhibitors, biochemical (AID 1903)). Conditions: SV40 large T antigen ATPase/helicase inhibition assay; at 20 µM; hits give high values.
Sequence of Large T antigen (Simian virus 40) (P03070 whole entry, looked up): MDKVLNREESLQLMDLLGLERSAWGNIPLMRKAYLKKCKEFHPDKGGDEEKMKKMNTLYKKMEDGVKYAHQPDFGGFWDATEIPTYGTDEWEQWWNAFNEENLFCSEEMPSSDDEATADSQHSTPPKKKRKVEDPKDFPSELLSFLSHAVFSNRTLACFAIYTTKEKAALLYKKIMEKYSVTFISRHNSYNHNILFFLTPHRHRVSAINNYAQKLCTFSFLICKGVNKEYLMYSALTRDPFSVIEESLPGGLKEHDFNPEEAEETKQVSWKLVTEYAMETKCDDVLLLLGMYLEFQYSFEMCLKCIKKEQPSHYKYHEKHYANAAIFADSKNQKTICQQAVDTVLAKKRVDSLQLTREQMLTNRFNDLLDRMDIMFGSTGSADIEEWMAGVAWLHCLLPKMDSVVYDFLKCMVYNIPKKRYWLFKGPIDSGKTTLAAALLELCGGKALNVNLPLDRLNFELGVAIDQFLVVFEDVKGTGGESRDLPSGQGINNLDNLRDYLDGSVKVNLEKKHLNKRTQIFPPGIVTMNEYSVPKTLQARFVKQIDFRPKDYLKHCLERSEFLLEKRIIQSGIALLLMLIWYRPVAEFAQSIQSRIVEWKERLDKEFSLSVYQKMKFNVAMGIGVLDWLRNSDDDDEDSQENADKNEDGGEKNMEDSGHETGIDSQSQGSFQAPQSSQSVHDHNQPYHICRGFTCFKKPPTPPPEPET

inhibition, inactive:
Cc1ccc(OCC(=O)Nc2ccc(F)cc2)c([N+](=O)[O-])n1 6.19%
Cc1ccc(NC(=O)C2CCN(S(=O)(=O)c3cnc[nH]3)CC2)cc1C 12%
COc1ccccc1OCC(=O)Nc1nonc1NC(=O)COc1ccccc1OC 11.7%
CC(=O)Nc1ccc(N2CC(C)(C)C2=O)cc1 14.5%
COc1ccc(F)cc1S(=O)(=O)N1CCCC(C)C1 (stereo unspecified) 4.43%
OCCC1CN(Cc2cccc(C(F)(F)F)c2)CCN1Cc1ccccc1 (stereo unspecified) 5.73%
O=Cc1ccc(-c2cccc(C(=O)O)c2)o1 8.85%
O=C1NN(c2ccccc2)C(=O)/C1=C/c1ccc(Sc2cccc3ccccc23)o1 9.56%
CCSc1ccccc1C(=O)N1CCN(c2ccccc2F)CC1 4.24%
CC(C)c1ccc(C2/C(=C(\O)c3ccc4c(c3)OCCO4)C(=O)C(=O)N2CCN2CCOCC2)cc1 (stereo unspecified) 10.8%
N#C/C(=C\c1ccncc1)c1nc2ccccc2[nH]1 -51.6%
Cc1ccc2nc(/C(C#N)=C/c3ccc(O)c(O)c3)[nH]c2c1 36.8%
Cn1c(CSCc2ccc(F)cc2)nnc1SCC(=O)N1CCN(c2ccccc2)CC1 29.3%
CC1=CN2C(=NC(=O)CC2(C)C(=O)N(CC(=O)NC2CCCC2)Cc2ccccc2)C=C1 (stereo unspecified) 3.88%
CCCc1cc(=O)[nH]c(Nc2ccc(Cl)cc2)n1 16.6%
Oc1ccc(Nc2nc(-c3ccc4ccccc4c3)cs2)cc1 35.8%
Cc1c(O)c2ccccc2oc1=O 8.49%
COc1c(CC=C(C)C)c(O)cc2oc(=O)c3c4ccc(O)cc4oc3c12 21.6%
O=C1C=C(NC2CC2)C2(CCCCC2)O1 6.12%
C=CCN1C(=O)C2C3C=CC(C2C1=O)C1C2C(=O)N(CC=C)C(=O)C2C31 (stereo unspecified) 0.93%
Cc1oc2cc(O)ccc2c(=O)c1-c1cnn(-c2ccccc2)c1 1.6%
Cc1oc2c(C)c(O)ccc2c(=O)c1-c1cnn(-c2ccccc2)c1 12.9%
CC(C)N1C(=O)CCC1C(=O)NCc1ccco1 (stereo unspecified) 10.9%
CCOC(=O)C1=C(CC)Nc2ccccc2N=C1NC(=O)Cn1cnc2ccccc2c1=O -2.64%
S=C(NCC1CCCO1)N1CCN(c2ccccc2)CC1 (stereo unspecified) 8.18%
CC(C)(C)OC(=O)NCCCC[C@H](NC(=O)c1nc[nH]c1C(=O)NC1CCN(C(=O)OC(C)(C)C)CC1)C(=O)OC(C)(C)C 3.23%
Nc1c(-c2cccc([N+](=O)[O-])c2)nc2ccccn12 15.8%
O=[N+]([O-])c1cccc(-c2ncc3ccccn23)c1 -2.83%
Cc1cc(NC(=O)CSCC(=O)Nc2cc(C(F)(F)F)ccc2N2CCCC2)no1 4.79%
Nc1ncnc2c1ncn2CCOc1ccccc1 3.18%
O=C(N/N=C/c1ccc(O)c(Br)c1)c1cc2c(ccc3ccccc32)o1 -8.03%
O=C(N/N=C/c1cc(Cl)c(O)c(Cl)c1)c1cc2c(ccc3ccccc32)o1 29.3%
O=C(CCc1ccccc1)NNC(=O)c1ccccc1F 10.9%
Cc1nc(C)c(-c2csc(Nc3ccc(F)cc3)n2)s1 6.12%
Cc1ccc(Nc2nc(-c3sc(C)nc3C)cs2)cc1 3.8%
COc1ccc(/C(C)=N\NC(=O)c2ccc3c(c2)OCO3)cc1OC 1.47%
Cc1c(NS(=O)(=O)c2cc(C(=O)NCCN(C)C)ccc2Cl)c(=O)n(-c2ccccc2)n1C 10.6%
C=CCN1C(=O)CSC1=Nc1ccc(O)cc1 27.9%
COc1ccc(N=C2SCC(=O)N2c2ccc(OC)cc2)cc1 13.7%
Cc1cccc(C(=O)NCC(=O)NCC2COc3ccccc3O2)c1 (stereo unspecified) 23.4%
CCOc1c(/C=C(\C#N)C(N)=O)c2ccccc2n1CC 3.23%
COc1ccc(Oc2nc3ccccc3n3cccc23)cc1 5.06%
CCc1ccc2[nH]c(=O)c(C(c3nnnn3CCOC)N3CCN(c4ccccc4)CC3)cc2c1 (stereo unspecified) 6%
CCc1ccc2[nH]c(=O)c(C(c3nnnn3CCOC)N3CCN(c4ccc(F)cc4)CC3)cc2c1 (stereo unspecified) 16.5%
CSCc1cc(N2CCOCC2)nc(-c2ccccc2)n1 9.12%
O=C(Cc1ccc([N+](=O)[O-])cc1)c1c(O)cc(O)cc1O 28%
COC(=O)CSC1=NS(=O)(=O)c2ccccc21 5.69%
O=C(CN1C(=O)c2ccccc2S1(=O)=O)Nc1ccccc1 18.1%
NS(=O)(=O)c1ccc(NC(=O)c2cccc(N3C(=O)c4ccccc4C3=O)c2)cc1 7.91%
COC(=O)CCC(=O)Nc1ccc(N=Nc2ccccc2)cc1 8.53%
COc1ccc(-c2nc(-c3ccccc3)[nH]c(=O)c2C#N)cc1 9.65%
Clc1cc(Cl)cc(C2=NC(Cc3ccccc3)CO2)c1 (stereo unspecified) 4.6%
COc1ccc(C2C(C#N)=C(N)N(N(C)C)C3=C2C(=O)CCC3)cc1 (stereo unspecified) 6.69%
COc1ccc(C[C@H]2COC(=O)[C@@H]2Cc2ccc(OC3OC(CO)C(O)C(O)C3O)c(OC)c2)cc1OC (stereo partly specified) 11.3%
COc1cc(/C=C/CO)ccc1O[C@@H]1O[C@H](CO)[C@@H](O)[C@H](O)[C@H]1O 1.74%
CCCCOc1ccc(C(=O)NCC(=O)N2CCN(Cc3ccc4c(c3)OCO4)CC2)cc1 14%
COc1ccc(NC(=O)COc2ccc(C)cc2)c([N+](=O)[O-])c1 5.55%
O=C(NCCOCCNC(=O)OCc1ccccc1)OCc1ccccc1 24.2%
CCOC(=O)c1c(NC(C)=O)sc2c(OC)c(Br)ccc12 1.77%
CCOC(=O)c1c(NC(C)=O)sc2c(O)c(Br)ccc12 12.8%
Cc1cc(C)c(C)c(OCCOCCNCc2ccccc2)c1 -32.9%
